Screening data as filed in PubChem.
In the library only some 8.8% were active in any assay of this set; here they are far more common.
HttQ103 aggreg = reduces HttQ103-GFP aggregates in PC12 cells. PC12 HttQ103-GFP aggregates, Acumen cytometry, 40 h. Potency, µM (titrated, usually from 46.1 µM), inactives show top-dose activity change, negative = inhibition, usual class: inhibitors. hit rate 1.1% among 220,000. AID 1688; also: % is scaled to controls: 0 for no effect and ±100 for the full control effect; nearly all actives have a fitted effect of over 60% in size
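PC12 cells stably carrying ecdysone-inducible HTT exon 1 Q103–GFP were induced with tebufenozide (100 nM final) and treated with library compounds in titration. GFP aggregates in lysates were counted by laser scanning cytometry.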
HPGD block = inhibitors of human 15-hydroxyprostaglandin dehydrogenase (HPGD); P15428; purified HPGD, NADH fluorescence kinetic, PGE2 substrate; Potency, µM, for the others: top-dose activity change, negative = inhibition, hits mostly inhibitors; hit rate 4.3% among 150,000; active = well fitted inhibition curve with a large enough effect, not every such curve was filed as active; inconclusive = small, poorly fitted or top-dose-only effect, or another doubt; inactive = no such curve, though single readings can be large or run the other way; also: % is scaled to controls: 0 for no effect and ±100 for the full control effect
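20 nM HPGD preincubated 15 min at room temperature with compound in 50 mM Tris-HCl pH 8, 0.01% Tween 20. Started with 1 mM NAD+ and 30 uM prostaglandin E2; NADH fluorescence (360/450 nm) read 5 times over 30-s intervals, last minus first.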
ALDH1A1 inh = inhibitors of human aldehyde dehydrogenase 1A1 | P00352 | Purified ALDH1A1, NADH fluorescence, propionaldehyde substrate | Potency, µM (doses to about 75.3 µM), inactives show at the highest dose activity, negative = inhibition, usual class: inhibitors | hit rate 7.3% among 220,000 | AID 1030; active = well fitted inhibition curve with a large enough effect, not every such curve was filed as active; inconclusive = small, poorly fitted or top-dose-only effect, or another doubt; inactive = no such curve, though single readings can be large or run the other way;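 also: plate controls were no enzyme wells and a reference inhibitor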
Target sequence (P00352 whole entry, looked up): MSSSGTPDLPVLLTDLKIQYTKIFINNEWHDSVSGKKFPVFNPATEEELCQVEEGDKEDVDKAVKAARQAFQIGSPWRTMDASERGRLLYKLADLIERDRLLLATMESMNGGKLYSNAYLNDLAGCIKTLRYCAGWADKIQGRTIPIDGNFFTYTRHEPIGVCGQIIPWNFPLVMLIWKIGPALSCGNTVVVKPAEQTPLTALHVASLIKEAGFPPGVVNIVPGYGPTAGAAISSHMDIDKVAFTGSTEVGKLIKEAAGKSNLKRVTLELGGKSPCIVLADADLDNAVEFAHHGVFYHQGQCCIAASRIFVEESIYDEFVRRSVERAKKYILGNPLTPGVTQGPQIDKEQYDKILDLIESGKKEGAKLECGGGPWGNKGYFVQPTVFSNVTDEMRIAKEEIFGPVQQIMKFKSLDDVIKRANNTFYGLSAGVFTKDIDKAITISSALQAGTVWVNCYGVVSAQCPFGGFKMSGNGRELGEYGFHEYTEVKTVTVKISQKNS
HTT cytoprotect = protects HTT-Q103 PC12 cells, measured by ATP | PC12 HTT-Q103 induced, cytoprotection, ATP luminescence, 40 h | Potency, µM (highest dose often 56.4 µM), without a hit: cytoprotection (ATP increase), most hits filed as activators | hit rate 0.14% among 230,000; also: % of control where 0% means no effect; nearly all actives have a fitted effect of over 45% in size
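PC12 cells stably carrying ecdysone-inducible Htt exon 1 (Q103)–GFP were induced with 100 nM tebufenozide (final) alongside library compounds in a dose series. Cytoprotection was scored as retained ATP by ATPlite luminescence.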
LMNA splice mod = modulators of lamin A splicing; HeLa LMNA splicing GFP/RFP minigene ratio, 48 h; Potency, µM (series often up to 46.1 µM), without a hit: at the top dose ratio change, negative = inhibition, actives largely listed as inhibitors; hit rate 0.01% among 200,000; active = well fitted inhibition curve with a large enough effect in the signal ratio, with a control signal flat, not every such curve was filed as active; inconclusive = small, poorly fitted or top-dose-only effect, or effect the other way, or a change in a side signal; the % refers to the signal ratio; also: % is scaled to controls: 0 for no effect and ±100 for the full control effect
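Read-out is the ratio of GFP to DsRed2 object intensity, acquired by 488 nm laser-scanning cytometry on HeLa lamin A-EGFP minigene reporter cells. Compound incubation 48 hrs at 37 °C in Opti-MEM with 2% FBS; DMSO 0.5% final.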
* marks the source's active call; other numbers are inactive results; ! = not active in a repeat; [ ] = dose if it differs, or a comment. Unless noted, calls follow the shape of the dose curve; as a rule, active = well fitted curve in the direction sought with a large enough effect; inconclusive = small, poorly fitted or top-dose-only effect, or another doubt; inactive = no such curve, though single readings can be large; an effect the other way counts as inactive or inconclusive. Potency is read from the fitted curve at half-maximal effect.

For Cc1ccc(S(=O)(=O)NCC2CCC(C(=O)NCc3ccco3)CC2)cc1 (stereo unspecified) the results were HttQ103 aggreg 0%, HPGD block -16%, ALDH1A1 inh 2.8µM*, HTT cytoprotect 12%[10 µM] and LMNA splice mod 15%.
CC(C)[C@@H](CC(=O)N[C@@H]1CCCC[C@H]1C(=O)N[C@H](CC(=O)N[C@@H](CCC(=O)O)CC(=O)O)Cc1c[nH]c2ccccc12)NC(=O)C[C@H](Cc1ccccc1)NC(=O)[C@@H]1CNCC[C@H]1N was read as HPGD block -9%, ALDH1A1 inh -6% and HTT cytoprotect -33%.
For Fc1ccc(-n2c(-c3ccc4c(c3)OCO4)n[nH]c2=S)cc1Cl the results were HttQ103 aggreg 12%, HPGD block 10µM*, ALDH1A1 inh inconclusive, HTT cytoprotect 8%[10 µM] and LMNA splice mod -13%.
Screening COc1cccc(CN2CCN(Cc3cccn3-c3cccnc3)CC2CCO)c1 (stereo unspecified) returned HttQ103 aggreg -5%[9.22 µM], ALDH1A1 inh 2%, HTT cytoprotect -1%[10 µM] and LMNA splice mod 3%[46 µM].
For CC(=O)OC1=CN(Cc2ccccc2)S(=O)(=O)c2ccccc21 the results were LMNA splice mod 10%[46 µM].
Screening CC(C)(C)c1cc(CSC(=S)NC2CCS(=O)(=O)C2)c(Br)c(C(C)(C)C)c1 (stereo unspecified) returned HttQ103 aggreg inconclusive, ALDH1A1 inh -9% and HTT cytoprotect -34%[10 µM].
`O=c1[nH]nc(SCCS(=O)(=O)c2ccc(F)cc2)n1-c1ccccc1` gave HttQ103 aggreg 1%[9.22 µM], ALDH1A1 inh 2.8µM* and HTT cytoprotect 15%[10 µM].
For Cn1cnc(S(=O)(=O)N2CCCC(C(=O)Nc3cccc(C#N)c3)C2)c1 (stereo unspecified) the results were LMNA splice mod -5%[46 µM].
Screening CCCN(C(=O)COc1ccc(Cl)cc1Cl)c1c(N)n(Cc2ccccc2)c(=O)[nH]c1=O returned HttQ103 aggreg 8%, ALDH1A1 inh -2% and HTT cytoprotect -26%.
For O=C(Nc1cccc(Oc2ccc3c(c2)C(=O)NC3=O)c1)c1cccs1 the results were HttQ103 aggreg inconclusive, HPGD block 14µM*, ALDH1A1 inh 2%, HTT cytoprotect -16%[10 µM] and LMNA splice mod 4%.
CC(C)C(=O)N1CCc2cc(-c3csc(N)n3)ccc21 was read as HttQ103 aggreg 8%, HPGD block 20µM*, ALDH1A1 inh 14µM*, HTT cytoprotect -29% and LMNA splice mod 7%.
For O=C(CSc1ccc(Cl)cc1)N1CCN(c2ccc(Cl)cc2[N+](=O)[O-])CC1 the results were HttQ103 aggreg 11µM*, HPGD block -11%, ALDH1A1 inh 16%, HTT cytoprotect -46% and LMNA splice mod 9%.
Screening Cc1cc(/C=N/n2c(COc3ccccc3)nc3ccccc3c2=O)c(O)c([N+](=O)[O-])c1 returned HttQ103 aggreg 10µM*, HPGD block inconclusive, ALDH1A1 inh 0%, HTT cytoprotect 41%[10 µM] and LMNA splice mod inconclusive.
For Cc1cc(C)c2c(CN3CCN(Cc4ccc5c(c4)OCO5)CC3)cc(=O)oc2c1C the results were HttQ103 aggreg -9%, HPGD block -6%, ALDH1A1 inh 1.6µM*, HTT cytoprotect -6%[0.074 µM] and LMNA splice mod inconclusive.
Screening CC(CN1c2ccccc2Sc2ccccc21)N(C)C (stereo unspecified) returned HttQ103 aggreg 28µM*!, HPGD block -26%, ALDH1A1 inh inconclusive, HTT cytoprotect -187% and LMNA splice mod inconclusive.
Cc1ccc(OCC(=O)c2c[nH]c3ccccc23)c([N+](=O)[O-])n1 was read as HttQ103 aggreg 14%, ALDH1A1 inh -8%, HTT cytoprotect 15%[10 µM] and LMNA splice mod inconclusive.
For COc1ccc(NC(=O)COC(=O)CCCOc2ccc(Cl)cc2Cl)cc1 the results were HttQ103 aggreg 16%, HPGD block -13%, ALDH1A1 inh 0%, HTT cytoprotect 7%[10 µM] and LMNA splice mod -8%.
For CC(C)(C)c1cc(Cc2ccccc2)[nH]n1 the results were HttQ103 aggreg 4%, HPGD block 20µM*, ALDH1A1 inh 3%, HTT cytoprotect 2% and LMNA splice mod 5%.
For CSc1ccc(C(=S)N2CCN(CCO)CC2)cc1 the results were HttQ103 aggreg -17%, HPGD block 25µM*, ALDH1A1 inh 22µM*, HTT cytoprotect -4%[10 µM] and LMNA splice mod -4%.
For O=C(/C=C/c1ccco1)NCCCN1CCOCC1 the results were HttQ103 aggreg 1%[9.22 µM], ALDH1A1 inh inconclusive and HTT cytoprotect 16%[10 µM].
`O=[N+]([O-])c1cccc(Cl)c1NCCNS(=O)(=O)c1ccccc1` gave HttQ103 aggreg 17%, HPGD block -24%, ALDH1A1 inh 11µM*, HTT cytoprotect -26% and LMNA splice mod -3%.
Screening O=C(NCCCNc1ccc(C(F)(F)F)cc1[N+](=O)[O-])c1cc(F)c(F)cc1Cl returned HttQ103 aggreg inconclusive, HPGD block -19%, ALDH1A1 inh -3%, HTT cytoprotect -50% and LMNA splice mod 4%.
Screening Cc1cccc(-n2c(C)cc(/C=N/O)c2C)c1 returned HttQ103 aggreg -8%, HPGD block inconclusive, ALDH1A1 inh inconclusive, HTT cytoprotect 19%[10 µM] and LMNA splice mod -6%.
COC(=O)c1cccc(N2C(=O)c3ccccc3S2(=O)=O)c1 was read as HttQ103 aggreg -12%, HPGD block 25µM*, ALDH1A1 inh -37%, HTT cytoprotect -21%[10 µM] and LMNA splice mod 8%.
`CC(=O)N1N=C(c2ccco2)CC1c1ccc(C)cc1` (stereo unspecified) gave HttQ103 aggreg 25%, HPGD block -8%, ALDH1A1 inh inconclusive and LMNA splice mod 6%.
Screening O=C(CSc1nc2ccccc2n1Cc1ccccc1Cl)NCc1ccccc1 returned LMNA splice mod -15%[46 µM].
O=C1CNC(=O)/C1=C\c1ccc(O)cc1 was read as HttQ103 aggreg -8%, HPGD block -21%, ALDH1A1 inh inconclusive, HTT cytoprotect -20%[10 µM] and LMNA splice mod -13%.
`O=[N+]([O-])c1ccc(N/N=C/c2ccc[nH]2)cc1` gave HttQ103 aggreg 4%, HPGD block 14µM*, ALDH1A1 inh 2% and LMNA splice mod inconclusive.
For C=CCN1CCc2c(cc(O)c(O)c2Cl)[C@H](c2ccccc2)C1 the results were HTT cytoprotect -3%[1.9 µM].
`CC1CC2=C(NC(=S)NC2c2ccc(F)cc2)/C(=C/c2ccc(F)cc2)C1` (stereo unspecified) gave HttQ103 aggreg -23%, HPGD block -28%, ALDH1A1 inh 3.5µM*, HTT cytoprotect -22% and LMNA splice mod 5%.
For CCNC(=O)CCS(=O)(=O)c1ccc2ccccc2c1 the results were HttQ103 aggreg -6%, HPGD block 32µM*, ALDH1A1 inh inconclusive, HTT cytoprotect -12%[1.9 µM] and LMNA splice mod -7%.
For CCn1c(SCC(=O)Nc2nccs2)nnc1-c1cc2cccc(OC)c2o1 the results were HttQ103 aggreg 2%, HPGD block -24%, ALDH1A1 inh -7%, HTT cytoprotect -2% and LMNA splice mod 8%.
